Mtb FBA inh: Mtb FBA enzyme inhibitors, primary screen, biochemical, fluorescence, strain H37Rv | purified M. tuberculosis FBA, fluorescence read-out | inhibition, % at 1 µM | hit rate 2.3% among 360,000 | AID 588726, 2011;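 further: 0% = vehicle and 100% = reference inhibitor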
GDH-TPI counter-1: GDH-TPI coupling enzyme inhibitors, primary screen, artefact control for M. tuberculosis FBA inhibitor project, biochemical, absorbance, full deck. inhibition, % at 4.8 µM. AID 588335, 2011. hit rate 1.2% among 360,000. GDH-TPI coupled enzyme counterscreen, NADH absorbance; in the data active means inhibition above about 30%;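 further: 0% = DMSO wells and 100% = wells lacking the enzyme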
RecA splice inh: Mtb RecA intein splicing inhibitors, primary screen, biochemical, fluorescence, HTS; AID 2221, 2009; hit rate 0.75% among 290,000; cell-free RecA intein splicing; inhibition, % (concentration not given with the values); Protein RecA (Mycobacterium tuberculosis (strain ATCC 25618 / H37Rv)), P9WHJ3; in the data active means inhibition above about 30%;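 further: 0% = vehicle wells and 100% = reference inhibitor control wells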
Target sequence (P9WHJ3 whole entry, looked up, canonical isoform): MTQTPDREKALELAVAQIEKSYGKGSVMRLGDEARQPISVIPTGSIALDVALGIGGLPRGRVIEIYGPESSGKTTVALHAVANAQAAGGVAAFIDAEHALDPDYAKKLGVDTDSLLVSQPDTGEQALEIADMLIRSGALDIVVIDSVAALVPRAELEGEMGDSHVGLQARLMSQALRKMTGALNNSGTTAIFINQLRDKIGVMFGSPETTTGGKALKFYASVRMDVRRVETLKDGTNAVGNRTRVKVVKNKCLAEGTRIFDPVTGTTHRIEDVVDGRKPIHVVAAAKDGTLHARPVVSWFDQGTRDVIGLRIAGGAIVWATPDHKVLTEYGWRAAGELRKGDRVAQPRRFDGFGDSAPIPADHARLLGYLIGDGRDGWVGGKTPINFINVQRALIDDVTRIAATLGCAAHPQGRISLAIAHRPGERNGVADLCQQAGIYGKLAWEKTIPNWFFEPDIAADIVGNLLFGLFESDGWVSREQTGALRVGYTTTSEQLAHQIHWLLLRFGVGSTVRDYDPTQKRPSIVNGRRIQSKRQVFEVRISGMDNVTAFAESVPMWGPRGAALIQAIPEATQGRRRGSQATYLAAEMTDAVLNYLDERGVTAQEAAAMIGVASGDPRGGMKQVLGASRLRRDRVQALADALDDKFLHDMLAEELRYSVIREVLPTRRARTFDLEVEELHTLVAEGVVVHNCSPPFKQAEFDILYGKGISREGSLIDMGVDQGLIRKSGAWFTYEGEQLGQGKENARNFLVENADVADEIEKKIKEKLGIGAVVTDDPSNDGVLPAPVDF
CCHFV vOTU inh: CCHFV vOTU protease inhibitors, primary screen, biochemical, Pep-AMC substrate, fluorescence; Crimean-Congo hemorrhagic fever virus L polyprotein viral ovarian tumor (vOTU) protease …; inhibition, % at 11.5 µM; hit rate 0.55% among 370,000; in the data active means inhibition above about 30%; further: 0% = vehicle wells with enzyme and 100% = no enzyme wells
Mtb FBA inh conf: M. tuberculosis aldolase blockers, biochemical, fluorescence, strain H37Rv, confirmation; hit rate 78% among 5,600; purified M. tuberculosis FBA, fluorescence read-out; AID 651616, 2012; shares compounds with Mtb FBA inh; inhibition, % at 1 µM;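 further: 0% = vehicle wells and 100% = reference inhibitor wells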
GDH-TPI counter-2: GDH-TPI coupling enzyme inhibitors, artefact control for M. tuberculosis FBA inhibitor project, biochemical, fluorescence, high throughput; shares compounds with Mtb FBA inh; GDH-TPI coupled enzyme counterscreen; inhibition, % at 1 µM; hit rate 81% among 5,600; AID 652141, 2013; in the data active means inhibition above about 10%
An asterisk follows results filed as active. Most compounds without a hit are left out; they make up all but 4.2% or so of the library. Unless noted, no stated cut-off is given here; in the data, active means inhibition above about 27%; inactive means the rest.

Screening CSc1ncc(C(=O)O)c(C)n1 returned Mtb FBA inh -1, GDH-TPI counter-1 -1, RecA splice inh 0 and CCHFV vOTU inh 3.
COc1ccc(-c2ccc(-c3noc(-c4cccs4)n3)c(OC)n2)cc1 was read as Mtb FBA inh 16, GDH-TPI counter-1 23, RecA splice inh -6 and CCHFV vOTU inh 0.
COc1ccccc1-c1c(C(F)(F)F)oc2c(CN(C)C)c(O)ccc2c1=O was read as Mtb FBA inh 3, GDH-TPI counter-1 14, RecA splice inh -6 and CCHFV vOTU inh -3.
For CCC(C)NC(=O)Cn1cnc2sc(C)c(S(=O)(=O)N3CCN(c4ncccn4)CC3)c2c1=O (centres undefined) the results were Mtb FBA inh 3, GDH-TPI counter-1 2, RecA splice inh 0 and CCHFV vOTU inh 1.
Screening CCC1(CC)Cc2ccccc2-c2nc(NCCCO)[nH]c(=O)c21 returned Mtb FBA inh 59*, GDH-TPI counter-1 8, RecA splice inh 3, CCHFV vOTU inh -73, Mtb FBA inh conf active and GDH-TPI counter-2 active.
`COc1ccc2c(C)c(CC(=O)N3C[C@H]4C[C@@H](C3)c3cccc(=O)n3C4)c(=O)oc2c1` gave Mtb FBA inh 111*, GDH-TPI counter-1 11, RecA splice inh 1, CCHFV vOTU inh -34, Mtb FBA inh conf 146* and GDH-TPI counter-2 104*.
For COc1ccc2oc(C(=O)Nc3nnc(C)s3)c(C)c2c1 the results were Mtb FBA inh 29*, GDH-TPI counter-1 23, CCHFV vOTU inh -18, Mtb FBA inh conf 81* and GDH-TPI counter-2 63*.
Screening CCCCn1c(N)c(C(=O)NCCN2CCOCC2)c2nc3ccccc3nc21 returned Mtb FBA inh 80*, GDH-TPI counter-1 11, RecA splice inh -235, CCHFV vOTU inh -89, Mtb FBA inh conf active and GDH-TPI counter-2 active.
For OCCCNc1nnc(-c2ccccc2)c2ccccc12 the results were Mtb FBA inh -2, GDH-TPI counter-1 6, RecA splice inh -1 and CCHFV vOTU inh 7.
`CCOc1ncccc1C(=O)OCC(=O)NCCc1ccc(S(N)(=O)=O)cc1` gave Mtb FBA inh 2, GDH-TPI counter-1 -7 and CCHFV vOTU inh -12.
`CC(=O)N1CCC2(CC1)C(C#N)=C(N)Oc1n[nH]c(C(F)(F)F)c12` gave Mtb FBA inh 3, GDH-TPI counter-1 0, RecA splice inh -10 and CCHFV vOTU inh 2.
For CC(=O)Nc1ccc(S(=O)(=O)NCCNS(=O)(=O)c2ccc(NC(C)=O)cc2)cc1 the results were Mtb FBA inh -2, GDH-TPI counter-1 -7, RecA splice inh 1 and CCHFV vOTU inh -6.
For CCOC(=O)C1=C(c2ccccc2)OC(N)=C(C#N)C1c1cccs1 (centres undefined) the results were Mtb FBA inh -1, GDH-TPI counter-1 10, RecA splice inh 0 and CCHFV vOTU inh -3.
For c1ccc2c(c1)[nH]c1c(N3CCN(C4CCCCC4)CC3)ncnc12 the results were Mtb FBA inh 33*, GDH-TPI counter-1 7, RecA splice inh 1, CCHFV vOTU inh -28, Mtb FBA inh conf 40* and GDH-TPI counter-2 22*.
CN(C)c1ccc2c(O)cc(=O)n(C)c2c1 was read as Mtb FBA inh 37*, GDH-TPI counter-1 18, RecA splice inh -9, CCHFV vOTU inh -24, Mtb FBA inh conf 29* and GDH-TPI counter-2 25*.
`CN(C)Cc1c(O)ccc2oc(Cc3ccccc3)cc12` gave Mtb FBA inh -1, GDH-TPI counter-1 -5, RecA splice inh -2 and CCHFV vOTU inh 19.
Screening O=C(c1cc(-c2ccco2)nc2ccccc12)N1CCCC(C(F)(F)F)C1 (centres undefined) returned Mtb FBA inh 102*, GDH-TPI counter-1 2, CCHFV vOTU inh -203, Mtb FBA inh conf active and GDH-TPI counter-2 active.
`COc1ccc(Nc2nc(Nc3ccc(OC)cc3)nc(SC3=NCCS3)n2)cc1` gave Mtb FBA inh 41*, GDH-TPI counter-1 -5, RecA splice inh 4, CCHFV vOTU inh -8, Mtb FBA inh conf 116* and GDH-TPI counter-2 77*.
For COc1ccc(-c2c(-c3cc(OC)cc(OC)c3)n(C)c3ccc(-c4ccc(S(N)(=O)=O)cc4)cc23)cc1 the results were Mtb FBA inh 54*, GDH-TPI counter-1 12, CCHFV vOTU inh -19, Mtb FBA inh conf 53* and GDH-TPI counter-2 47*.
For CC(C)c1nnc(NC(=O)CS(=O)(=O)Cc2ccccc2)s1 the results were Mtb FBA inh 3, GDH-TPI counter-1 -2, RecA splice inh 3 and CCHFV vOTU inh 7.
CCOC(=O)c1c(NC(=O)COC(=O)c2nccnc2N)sc2c1CCC2 was read as Mtb FBA inh 45*, GDH-TPI counter-1 13, CCHFV vOTU inh -2, Mtb FBA inh conf 124* and GDH-TPI counter-2 93*.
Screening COc1ccc(C(CNC(=O)c2ccc(-n3cnnn3)cc2)N2CCOCC2)cc1 (centres undefined) returned Mtb FBA inh 43*, GDH-TPI counter-1 5, RecA splice inh 2, CCHFV vOTU inh 5, Mtb FBA inh conf 175* and GDH-TPI counter-2 153*.
Screening COc1ccc2oc(C(=O)OCC(=O)N3CCCC3=O)c(C)c2c1 returned Mtb FBA inh 45*, GDH-TPI counter-1 2, RecA splice inh 2, CCHFV vOTU inh -23, Mtb FBA inh conf 73* and GDH-TPI counter-2 36*.
`CCOc1ccc(-c2cc(C(=O)NCCCN3CCN(CC)CC3)c3ccccc3n2)cc1` gave Mtb FBA inh 46*, GDH-TPI counter-1 22, RecA splice inh -2, CCHFV vOTU inh -40, Mtb FBA inh conf 61* and GDH-TPI counter-2 48*.
For O=C(NCc1ccc(Cl)cc1)c1ccc2ccccc2n1 the results were Mtb FBA inh 65*, GDH-TPI counter-1 -2, RecA splice inh -1, CCHFV vOTU inh 7, Mtb FBA inh conf 137* and GDH-TPI counter-2 118*.
`CCCCc1cc(=O)oc2cc(OCC(=O)N3C[C@H]4C[C@@H](C3)c3cccc(=O)n3C4)ccc12` gave Mtb FBA inh 6, GDH-TPI counter-1 13, RecA splice inh -1 and CCHFV vOTU inh 6.
`Cn1c(=O)c2cc(NC(=S)NC3CC3)ccc2n1Cc1ccccc1` gave Mtb FBA inh 41*, GDH-TPI counter-1 3, CCHFV vOTU inh -31, Mtb FBA inh conf 7 and GDH-TPI counter-2 -1.
`O=C(N/N=C/c1ccncc1)/C(=C/c1ccccc1)NC(=O)c1ccccc1` gave Mtb FBA inh -3, GDH-TPI counter-1 11, RecA splice inh -1 and CCHFV vOTU inh -1.
